Assay results reported in the OligoGym collection.

molecular target: SYCP2L; assay: pooled miR-30 sensor sort-seq; sequence = guide strand; details: shRNA

First: TTCATCACCGCTTCCTTCGGAA
Second: TTGATTGTTGTGACTTAGCAAA
The sensor-assay potency score (higher = more potent) of the first is higher: -0.0578 for the first, -1.27 for the second.

Compared with AATATCTTTATCTTCTCCGTTT, TAGGTTTTTCTTCATCTTCTGA is lower in sensor-assay potency score (higher = more potent): -0.529 for the first, -0.679 for the second.

Going from ATCTTCTATAACACAAATCAGC to TTATTGATCTGTCAAGACGGTA, the sensor-assay potency score (higher = more potent) rises from -1.67 to -0.997.

Going from TATATAAAAAGTGACACTCTGA to TTCATGACTTCTTTGTAGCTGA, the sensor-assay potency score (higher = more potent) rises from -0.257 to 0.227.

First: TTGGTCACCAAGTCTGTTGTTT
Second: TTCTTTGTAGCTGATAATCATG
The sensor-assay potency score (higher = more potent) of the first is higher: -0.185 for the first, -1.28 for the second.

With TTCTATAACACAAATCAGCGAC the sensor-assay potency score (higher = more potent) was -0.297.

molecular target: SYN3; assay: as above; details: shRNA

Going from TTTCTGGATGCGGATGTCGTAC to TTCCACTTTGATCTTTCCCATT, the sensor-assay potency score (higher = more potent) falls from -1.02 to -1.45.

First: TTGGCCTCGTCTTCACTTGGGG
Second: TTTGCTGCTGTGGAGATCCGGA
The sensor-assay potency score (higher = more potent) of the first is higher: -0.142 for the first, -0.473 for the second.

First: TCGATCACCAACAGGATCCTGG
Second: TTTGGAGACAACAAGGTCGGCC
The sensor-assay potency score (higher = more potent) of the first is lower: -0.321 for the first, -0.0801 for the second.

First: TTGTAGACGGAGTAGAGAGAGT
Second: TAGTTGGATCCAATTTTCTGGA
The sensor-assay potency score (higher = more potent) of the first is lower: -1.24 for the first, -1.06 for the second.

Compared with TAATCTCTGCCATCCTTGCTGT, TTCCACATGCTCTCCAATCAGC is lower in sensor-assay potency score (higher = more potent): -0.283 for the first, -0.957 for the second.

With TTTTGGAGACAACAAGGTCGGC the sensor-assay potency score (higher = more potent) was -0.766.
